# Compound activity (PubChem BioAssay)
# CDC25B CDK2 inh: human CDC25B-CDK2/CyclinA binding inhibition. P30305+P24941. HTRF CDC25B-CDK2/CyclinA binding, anti-His/anti-Flag; active compounds read high. z-score (test concentration not listed). 0.72% of 94,000 active. AID 1259370; in the data active = z-score above about 3.2
# TAR Tat displ: HIV-1 TAR-Tat binding disruption | HIV-1 TAR RNA, Tat peptide displacement FRET; active compounds read high | 0.6% of 100,000 active | z-score (test concentration not listed) | AID 1259389; active = z-score of 3 or more in at least 2 runs
# * marks the source's active call; other numbers are inactive results; / = no result shown; ! = a repeat was not active. Only some compounds are listed: those with a hit (about 0.86% of all), similar ones and a draw of the others.
SMILES,CDC25B CDK2 inh,TAR Tat displ
C[C@@H]1O[C@@H](O[C@H]2[C@H](Oc3cc(O)c4c(c3)O[C@H](c3ccc(O)cc3)CC4=O)O[C@H](CO)[C@@H](O)[C@@H]2O)[C@H](O)[C@H](O)[C@H]1O,/,0.91
O=C(CN1C(=O)c2ccccc2S1(=O)=O)Nc1ccc(N2CCCC2)cc1,11*,15*
Cc1ccc(C)c(N2CCN(S(=O)(=O)c3ccc(-c4cc(C)[nH]n4)s3)CC2)c1,/,-0.46
Cc1cc(C)cc(-n2nnc(-c3nc(-c4ccccc4F)no3)c2N)c1,/,-0.22
C=CC1=C(C(=O)O)N2C(=O)[C@@H](NC(=O)C(=NO)c3csc(N)n3)[C@H]2SC1,/,33*
Cc1[nH]c(=O)[nH]c(=O)c1S(=O)(=O)Nc1ccc2oc(-c3ccncc3)nc2c1,/,6.2*
COc1cc([N+](=O)[O-])ccc1-n1cccc1,-1.4,/
CCN1CCN(c2cc(NC(C)C)c3c4c(onc24)-c2ccccc2C3=O)CC1,-1.8,5.7*
CCS(=O)(=O)N1CCC2(CC1)OC(=O)C(C)=C2C(=O)Nc1cc(OC)cc(OC)c1,/,1.3
CCCc1cc(=O)n2nc(N(C)CC(=O)N3CCOCC3)sc2n1,-0.25,0.81
CCOc1ccc(-c2cc(C(=O)O)c3cc(Br)ccc3n2)cc1,-2.4,1.9
COc1ccc(NS(=O)(=O)c2ccc3c4c(cccc24)C(=O)N3)cc1,-0.99,2.2
Cc1ccc(Cc2nnc(-c3ccc(N)cc3Cl)o2)cc1,/,-0.34
COc1ccc(C2CC(=O)N3CN(CCC(C)C)CSC3=C2C#N)cc1 (configuration not stated),-1.2,1.5
COc1ccc(-c2nc(=S)c3c([nH]2)Oc2ccccc2C3)cc1OC,0.7,1.6
Cn1cnc2cc(Nc3nnc(-c4ccc(Cl)cc4)c4ccccc34)ccc21,-0.73,/
N#CC1=C2SCN(Cc3ccco3)CN2C(=O)CC1c1ccc(F)cc1 (configuration not stated),6*,-1.5
O=C1NC(=O)/C(=C/c2ccc(-c3ccc(F)cc3O)o2)S1,0.33,/
O=C(c1cc(O)c(O)c(O)c1)c1ccc(O)c(O)c1O,/,33*
O=C1c2c(O)cc(O)cc2OC(c2ccc(O)c(O)c2)C1O (configuration not stated),-1,/
Cc1c(NC(=O)Nc2ccccc2Cl)sc2nc3n(c(=O)c12)CCC(C)CC3 (configuration not stated),-2.5,0.25
CN(C)CCCNc1cc(N(C)CCO)c2noc3c2c1C(=O)c1ccccc1-3,-4,7*
CCOc1cc(C2NC(=O)c3n[nH]c(C)c32)ccc1O (configuration not stated),-0.69,2.1
Oc1cc(O)cc(/C=C/c2ccc(O)c(O)c2)c1,1.7,37*
CCN(Cc1cc(=O)n2c(C)csc2n1)c1ccccc1,/,5.1*
SMILES,CDC25B CDK2 inh,TAR Tat displ
Cn1c(=O)c(=O)n(C)c2cc(S(=O)(=O)CCC(=O)N3CCc4ccccc4C3)ccc21,-1.6,4.1*
CCCCC12CN3CC(C)(CN(C1)C3c1cc(Br)ccc1OC)C2=O (configuration not stated),0.44,0.97
CCCNC(=O)CN1C(=O)NC2NC(=O)NC21 (configuration not stated),-2.9,0.55
C=CCNC(=S)Nc1ccc2nc3c4ccccc4c4ccccc4c3nc2c1,4.7*,/
Clc1ccc2c(c1)nc1n2CCN(Cc2ccco2)C1,-1.4,0.96
Cc1nc(SCC(=O)Nc2sc3c(c2C(N)=O)CCCC3)cc(-c2ccccc2)n1,-1.6,-0.86
CC(c1ccccc1)N1CSC2=C(C#N)C(c3ccc(F)cc3)CC(=O)N2C1 (configuration not stated),3,2.8
CCOC(=O)c1[nH]c(C)c(C(=O)NC2CCC(C)CC2)c1C (configuration not stated),-0.23,1.9
c1csc(-c2nn3cnnc3s2)c1,-0.82,0.39
Cc1cc(NC(=O)c2cc(C(C)C)on2)n(-c2ccccc2)n1,0.51,0.58
Cc1cc(C)c(S(=O)(=O)NCCN2CCN(S(=O)(=O)c3cc(C)c(C)cc3C)CC2)cc1C,-0.32,-0.55
COc1cccc(S(=O)(=O)c2c[nH]c3ccc(Cl)cc3c2=O)c1,-2.1,3.1
CCCN1CCN(c2cc(NCCOC)c3c4c(onc24)-c2ccccc2C3=O)CC1,-2.1,-0.12
Cc1cc(C)c(S(=O)(=O)N2CCN(c3cc(N4CCCC4)nc(C)n3)CC2)c(C)c1,0.52,0.32
CCCCOC(=O)c1c(N)n(-c2ccc(OC)cc2)c2nc3ccccc3nc12,11*,0.97
COc1cc(C2CC(=O)N3CN(Cc4ccccc4)CSC3=C2C#N)cc(Br)c1O (configuration not stated),3.5*,0.52
COc1ccc(Cl)cc1Nc1ncnc2sc(C(=O)O)c(C)c12,/,3.9*
CSc1ccc(C2C3=C(Nc4c2c(=O)[nH]c(=O)n4C)c2ccccc2C3=O)cc1 (configuration not stated),-3,7.4*
N#CC1=C2SCN(Cc3ccccc3)CN2C(=O)CC1c1ccc2c(c1)OCO2 (configuration not stated),4*,0.95
CCCN1CCN(c2cc(NCC)c3c4c(onc24)-c2ccccc2C3=O)CC1,-1.8,-0.63
Cc1ccc(-n2ncc3c(N4CCCC4)ncnc32)cc1,/,1.5
C[C@@H]1O[C@@H](OC[C@H]2O[C@@H](Oc3c(-c4ccc(O)c(O)c4)oc4cc(O)cc(O)c4c3=O)[C@H](O)[C@@H](O)[C@@H]2O)[C@H](O)[C@H](O)[C@H]1O,/,11*
O=C(Nc1ccc2snnc2c1)NC1CCCC1,2,1.5
O=S(=O)(c1ccccc1)c1cnc2ccc(Cl)cc2c1N1CCCC1,-0.64,0.16
COc1ccc(NS(=O)(=O)c2ccc(NS(=O)(=O)c3ccc(Cl)cc3)cc2)cc1,0.47,-0.37
SMILES,CDC25B CDK2 inh,TAR Tat displ
O=C(O)c1ccc2c(c1)C1C=CCC1C(c1ccc(Cl)cc1)N2 (configuration not stated),-0.83,19*
N#CC1=C2SCN(Cc3ccco3)CN2C(=O)CC1c1cccs1 (configuration not stated),2.5,1.2
O=C(O)c1ccc2c(c1)[C@@H]1C=CC[C@@H]1[C@H](c1ccccn1)N2,6*,/
N#CC1=C2SCN(c3ccc(F)cc3)CN2C(=O)CC1c1cccs1 (configuration not stated),6*,0.54
O=C(/C=C/c1ccccc1)Nc1ccc2c(c1)C(=O)c1ccccc1C2=O,-4.1,/
C=C(C)Cn1c(=S)[nH]c2c(c1=O)C1(CCCC1)Cc1ccccc1-2,-2.2,/
Cc1ccc(C)c(Cn2cnc3onc(-c4ccc(Cl)cc4)c3c2=O)c1,/,1.4
CCN1CCc2c(sc(-n3cccc3)c2CNC(=O)NC2CCCCC2)C1,0.72,-5.5
CN(C)S(=O)(=O)c1ccc2c(c1)c(C(N)=O)cn2C,-0.8,2.3
CCCN[C@H]1CCc2nc(N)sc2C1,-0.45,11*!
CCN(CC)C(=O)Nc1ccc2snnc2c1,9.1*,1.1
Cc1ccc(-c2ccccc2)n1-c1cccnc1,17*,1.1
CCc1ccccc1-n1nnc(-c2nc(-c3ccc4c(c3)OCO4)no2)c1C,/,0.13
CCc1cc2c3c([nH]c2cc1S(=O)(=O)N(CC)c1ccccc1)CC(C)(C)CC3=O,/,2.5
CCC1CCCCN1CCCNC(=O)C(CC)n1nc(C)c2sc3ccccc3c2c1=O (configuration not stated),-2.1,2.6
CC1(C)CC(=O)C2=C(C1)Nc1ccccc1NC2c1cccc2ccccc12 (configuration not stated),13*,/
CC(=O)C[n+]1cccc2cccc(O)c21,2.2,/
Cc1ccccc1-c1nc(-c2ccc(Cl)cc2)no1,0.71,0.55
CCOc1ccc(C2C3=C(Nc4nc(N)[nH]c(=O)c42)c2ccccc2C3=O)cc1 (configuration not stated),14*,2.4
